Screens deposited in PubChem BioAssay by Sanford-Burnham Center for Chemical Genomics.
Shown are actives, neighbours in structure and some others; about 3% of the full set was active somewhere.
SENP6 inh: inhibitors of human SENP6 protease; Q9GZR1; Recombinant SENP6 catalytic domain, aminoluciferin luminescence; inhibition, % at 10 µM; hit rate 1.8% among 330,000;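 active = inhibition above about 50% at the single tested dose, limit read from the data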;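 note: plate controls were DMSO wells with enzyme for no effect and DMSO wells lacking enzyme for full effect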
SENP8 block-1: blocks the human protease SENP8 | Q96LD8 | purified SENP8, Z-RLRGG-aminoluciferin cleavage, luminescence | inhibition, % at 10 µM | hit rate 1.2% among 330,000 | AID 2540; in the data active = inhibition above about 50%
Target sequence (Q96LD8 whole entry, looked up): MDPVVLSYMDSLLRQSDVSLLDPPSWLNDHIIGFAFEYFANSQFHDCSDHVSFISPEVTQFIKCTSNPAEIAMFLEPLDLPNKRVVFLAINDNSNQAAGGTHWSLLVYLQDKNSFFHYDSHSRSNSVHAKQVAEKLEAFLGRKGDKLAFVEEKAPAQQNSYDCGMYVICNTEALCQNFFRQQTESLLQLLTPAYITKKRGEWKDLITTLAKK
TRAIL sens C8: caspase-8 TRAIL sensitization; NB7+C8 cells + TRAIL, ATPlite viability luminescence; inhibition (viability loss, TRAIL sensitization), % at 10 µM; hit rate 1% among 360,000; AID 624354;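 active = compounds causing at least 50% loss of cell viability in the single-dose screen, relative to plate controls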
PPC-1+TRAIL kill: PPC-1 cancer cell killing with TRAIL present. PPC-1 cells + TRAIL, ATPLite viability luminescence. cell killing (% activity), % at 4 µM or 5 µM. hit rate 0.41% among 220,000;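 active = cell killing above 50% in the first pass at 4 µM, then a duplicate retest at 5 µM averaging 50% or more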;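 note: plate controls were cells with TRAIL plus DMSO for no effect and medium-only wells lacking cells for full effect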
SENP8 block-2: inhibitors of human SENP8 protease. recombinant SENP8, Nedd8 substrate fluorescence. hit rate 0.64% among 360,000. AID 602440. inhibition, % at 20 µM; in the data active = inhibition mostly above about 40%, no sharp cut-off; inactive = mostly below about 27%
SENP7 inh: SENP7 protease inhibition | recombinant SENP7, Z-RLRGG-aminoluciferin luminescence, 40 min | inhibition, % at 5 µM | hit rate 1.5% among 330,000;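 active = inhibition above about 50% at the single test dose, limit read from the data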;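 note: plate controls were DMSO with enzyme for no effect and no enzyme buffer wells for full effect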
Target sequence (Q9BQF6 706-1050 limits assumed): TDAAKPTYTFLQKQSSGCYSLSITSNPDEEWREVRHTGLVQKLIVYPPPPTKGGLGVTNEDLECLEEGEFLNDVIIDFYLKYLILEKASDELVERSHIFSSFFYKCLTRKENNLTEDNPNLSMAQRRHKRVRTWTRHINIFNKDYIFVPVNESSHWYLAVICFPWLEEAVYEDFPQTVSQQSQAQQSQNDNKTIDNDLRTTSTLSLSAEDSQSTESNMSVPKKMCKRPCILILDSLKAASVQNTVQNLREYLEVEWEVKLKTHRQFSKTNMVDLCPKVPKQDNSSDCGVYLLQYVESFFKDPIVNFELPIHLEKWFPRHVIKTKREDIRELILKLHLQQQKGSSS
An asterisk follows results filed as active; i = inactive; . = no result given.

SMILES	SENP6 inh	SENP8 block-1	TRAIL sens C8	PPC-1+TRAIL kill	SENP8 block-2	SENP7 inh
CCOc1ccc(N(CC(=O)Nc2c(C)n(C)n(-c3ccccc3)c2=O)S(=O)(=O)c2ccc(F)cc2)cc1	4.6	0.2	-16.0	.	7.4	-2.4
COc1ccc(-c2nn(-c3ccccc3)cc2/C=N/NC(=O)c2ccc(Br)o2)cc1	-2.4	-2.4	69.3*	15.3	-264.8	-0.8
Oc1cccc(/C=N/N2CCCCC2)c1O	-13.9	-16.7	4.5	.	22.3	-8.7
CN(C)Cc1cc(C(C)(C)C)cc(C(C)(C)C)c1O	1.9	7.8	7.4	11.9	18.4	1.9
COc1ccc(-c2cc(-c3ccccc3)c(C#N)c(S(C)(=O)=O)n2)cc1	4.3	-1.1	78.2*	46.9	i	1.1
Cc1ccccc1Nc1c(-c2ccc(N3CCOCC3)cc2)nc2cnccn12	-11.4	-2.3	47.8*	34.0	i	7.7
CCOC(=O)/C(C#N)=C/C=C1/C=CC=CN1C	-6.5	-2.9	4.0	-20.2	34.1	3.3
CCN(CC(=O)NCc1cccs1)C(=O)c1cc(Br)ccc1O	-21.7	-17.9	-10.3	.	9.1	-7.2
C=CCOc1ccc(/C=C2\SC(=S)N(NS(=O)(=O)c3ccc(C)cc3)C2=O)cc1	9.0	5.8	0.2	.	25.7	1.1
O=C1/C(=C\c2ccc(Cl)c(Cl)c2)CN(C(=O)CCN2CCOCC2)C/C1=C/c1ccc(Cl)c(Cl)c1	.	.	92.6*	.	15.5	.
COn1c(C)c(C(C)=O)c2c3no[n+]([O-])c3ccc21	-25.7	7.4	-13.0	-9.5	-75.4	2.1
Cc1cccc(NC(=O)c2ccc(N3CCCCC3)c([N+](=O)[O-])c2)n1	76.0*	47.8	33.5	26.6	15.4	73.4*
CC(=NNC(=O)c1ccccc1N)c1ccccc1O	.	.	53.9*	.	-140.8	.
CCOc1cc(CNc2ccc(O)cc2)ccc1OCc1ccc(Cl)cc1Cl	-2.8	-5.6	10.4	-20.4	75.4*	71.7*
CN(C)C(=O)c1ccc(N=Nc2c(O)c3ccccc3[nH]c2=O)cc1	.	.	76.2*	.	15.5	.
O=C(CN1CCc2ccccc2C1)Nc1cccc(S(=O)(=O)N2CCCC2)c1	-7.0	-3.1	16.4	-3.8	-1.8	7.7
NC(Cc1ccc(C(F)(F)F)cc1)c1csc(NC(=O)Nc2ccccc2Cc2ccccc2)n1 (stereo unspecified)	.	.	79.0*	.	23.6	.
Cc1nc(N)nc(N)c1-c1ccc([N+](=O)[O-])cc1	.	.	74.7*	.	12.8	.
Nc1nc(=S)c2ncn(C3OC(CO)C(O)C3O)c2[nH]1 (stereo unspecified)	.	.	56.0*	-22.3	36.8	.
COCCn1nnnc1C(c1ccc(OC)c(OC)c1)N1CCN(c2nc3ccccc3s2)CC1 (stereo unspecified)	-17.0	-4.8	-13.0	71.4*	11.7	-13.2
Cc1cccn2c(=O)c3cc(C(=O)NCCc4ccccc4)c(=N)n(Cc4ccco4)c3nc12	7.3	8.0	60.1*	.	-283.5	1.3
Cc1ccc(OCc2cc(C(=O)N3CCN(c4ccccc4)CC3)no2)cc1C	43.7	22.3	24.4	.	7.3	3.3
Cc1[nH]n(-c2ccc([N+](=O)[O-])cc2)c(=O)c1C=NCC1CCCO1 (stereo unspecified)	12.8	13.7	-9.7	7.4	12.6	-0.4
CC1=NN(c2ccccc2)C(=O)C1/C=C1/NC(=S)NC1=O (stereo unspecified)	-5.5	0.5	-3.9	-20.9	26.9	-1.8
CCN(CC(=O)Nc1c(F)cccc1F)C(=O)c1nc2nc(C)cc(C)n2n1	-10.4	5.8	-5.4	.	9.5	-2.0
SMILES	SENP6 inh	SENP8 block-1	TRAIL sens C8	PPC-1+TRAIL kill	SENP8 block-2	SENP7 inh
CCOC(=O)c1sc(NC(=O)Nc2ccc(F)cc2)nc1C	6.8	-14.4	51.2*	41.9	8.3	5.6
N#Cc1ccsc1NC(=O)COC(=O)c1ccc(NC(N)=O)cc1	49.9	73.3*	19.2	12.4	-1.9	68.8*
O=C(N/N=C/c1ccncc1)c1cccs1	9.2	-14.1	-2.5	.	8.9	2.3
Cc1ccc(S(=O)(=O)N2CCN(C(=O)COC(=O)Cc3cccc(C(F)(F)F)c3)CC2)c(C)c1	1.8	0.6	-1.8	.	5.6	-6.4
CC1=CC=CC2=NC(=O)CC(C)(C(=O)N(CC(=O)NC3CCCC3)c3ccc(F)cc3)N12 (stereo unspecified)	-3.8	1.1	3.7	.	-298.9	-9.3
COC(=O)CSc1nnc(NC(=O)/C=C\c2ccc3c(c2)OCO3)s1	-14.4	0.9	53.0*	33.3	-411.3	3.1
COc1ccc(OCC(=O)N/N=C(\C)c2cccs2)cc1	-2.0	-9.9	-11.1	15.4	10.9	-5.3
COc1ccc(N(C)S(=O)(=O)c2ccc3c(c2)NC(=O)CC(=O)N3)c(OC)c1	-8.3	-8.1	-3.9	.	6.9	-12.2
COc1ccc(C(=O)OCC(=O)NCC2CCCCC2)c(OC)c1	-6.1	-2.1	6.7	.	5.2	-8.2
CCOc1ccc(C2NCCc3cc(OC)c(OC)cc32)cc1OC (stereo unspecified)	-2.1	11.0	-18.0	.	12.7	-0.8
Cc1cc(C(=O)Cn2nnc3ccccc3c2=O)c(C)n1Cc1cccs1	-32.7	-3.2	58.1*	43.8	11.9	2.6
CCOc1ccc(/C=C/C(=O)Nc2cccc(C(C)=O)c2)cc1	19.9	11.1	54.5*	20.7	-8.0	37.4
COc1ccc(/C=C/C(=O)c2ccc([N+](=O)[O-])o2)cc1OC	5.0	2.8	.	.	.	-4.6
O=C1/C(=C\c2ccccc2)CN(C(=O)CCN2CCCCC2)C/C1=C/c1ccccc1	.	.	91.4*	.	13.9	.
O=C(Nc1ccccc1)NN1CC(=O)N(c2ccc(Cl)cc2)CC1=O	1.3	1.0	-2.8	16.0	8.0	2.7
CCOC(=O)CC1C(=O)NCCN1c1nc2ccc(C)cn2c(=O)c1/C=C1\SC(=S)N(CC(C)C)C1=O (stereo unspecified)	-4.3	-2.3	7.7	-1.1	47.9*	12.1
CCOc1ccccc1N=Nc1c(C)[nH]n(C(N)=S)c1=O	-15.5	-2.5	7.2	.	28.8	-8.4
O=C(/C=C/c1cccc(Cl)c1)c1ccc([N+](=O)[O-])o1	-15.2	0.2	68.0*	.	-5.2	-1.5
Cc1cccc(N/N=C/c2ccc(O)c(O)c2O)c1	10.5	27.8	-3.0	5.4	67.0*	8.1
CCc1nnc(NS(=O)(=O)c2ccc(N=Cc3c(C)[nH]n(-c4ccc(C)c(C)c4)c3=O)cc2)s1	14.3	-8.0	56.1*	43.5	25.3	-5.2
COC(=O)c1cccc(NC(=O)/C=C/c2ccc3c(c2)OCO3)c1	35.5	-3.6	85.2*	48.2	-147.5	27.2
CN1CCN(C(=O)C[C@@H]2C[C@H]3c4cc(NC(=O)c5cccnc5)ccc4O[C@H]3[C@H](CO)O2)CC1	.	.	5.5	.	7.6	.
FC(F)(F)c1cccc(Sc2nc(-c3ccccc3)nnc2C(F)(F)F)c1	10.4	2.0	51.0*	11.9	13.2	2.8
O=C(OCC(=O)N1CCN(C(=O)c2ccco2)CC1)c1cc(F)c(F)cc1Cl	-15.8	-12.0	5.1	.	10.4	-4.2
O=C(Nc1ccc(Cl)c(S(=O)(=O)N2CCOCC2)c1)c1ccc(OCC2CCCO2)cc1 (stereo unspecified)	-1.1	4.4	51.1*	11.0	5.0	-5.1
Cc1cccc2sc(NNC(=O)c3ccc(S(=O)(=O)N4CC(C)CC(C)C4)cc3)nc12 (stereo unspecified)	3.7	4.0	65.5*	27.1	10.3	10.7
Cc1[nH]oc(=O)c1N=Nc1ccc2[nH]c(=O)[nH]c2c1	-2.6	-21.6	-6.0	.	18.2	35.6
COc1ccc(NC(=O)CNCc2ccc(Cl)cc2)cc1S(=O)(=O)N1CCOCC1	-13.1	-1.3	0.7	.	13.3	-13.5
